The values that follow come from PubChem BioAssay (NCI).

Some test systems named below: HCT-15 colon; HT29 colon; SNB-75 CNS; SNB-19 CNS; U251 CNS; PC-3 prostate; SK-MEL-5 melanoma; UACC-62 melanoma; LOX IMVI melanoma; SK-MEL-28 melanoma; SK-MEL-2 melanoma; EKVX NSCLC; SN12C renal; UO-31 renal; TK-10 renal; ACHN renal; CAKI-1 renal; A498 renal; CCRF-CEM leukemia; MOLT-4 leukemia.
What all share (experiment): NCI-60 one-dose screen, 48 h (100 = growth as untreated, 0 = no growth, -100 = all killed)
Conditions in all cases: 10 µM unless noted

This is part of a sample that, as a whole, favours compounds with a hit. Of some 83,000 tested, about 20% had one in any assay.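 Cell lines were cultured in 96-well plates, exposed to a single compound concentration, and assessed for percent growth 48 hours later.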 A number with no mark means an inactive call. Calls of active or inactive are those of the source. The calls were made as follows: active = growth percent below 10; inactive = the rest.

Regarding `COc1ccc(/C=N/NC(=O)CSc2nc(-c3cnccn3)cc(-c3cccs3)c2C#N)cc1OC`, the growth is 89.1% in the assay on HCT-15 colon; 60.9% in the assay on HT29 colon; 81.9% in the assay on SNB-75 CNS; 78.1% with SNB-19 CNS; 21% in the assay on U251 CNS; 80.8% in the assay on PC-3 prostate. Further, the growth is 34.8% in the assay with SK-MEL-5 melanoma; 19.8% in the assay on UACC-62 melanoma; 59.9% in the assay with LOX IMVI melanoma; 98.2% in the assay on SK-MEL-28 melanoma; 102% in the assay on SK-MEL-2 melanoma; 85.9% in the assay with EKVX NSCLC. Further, the growth is 91.1% with SN12C renal; 89% with UO-31 renal; 123% with TK-10 renal; 83% in the assay on ACHN renal; 88.1% with CAKI-1 renal; 38.2% with A498 renal. In addition, the growth in the assay on CCRF-CEM leukemia is 93.9%; in the assay on MOLT-4 leukemia it was 90.8%.
As to `COc1ccc2[nH]cc(-c3nc(N)nnc3-c3cn(C)c4ccc(Br)cc34)c2c1`, the growth with HCT-15 colon is 22%; in the assay with HT29 colon, 2.43% (active); with SNB-75 CNS, -4.14% (active); in the assay on SNB-19 CNS it was 30.5%; in the assay on U251 CNS, 20.2%; in the assay with PC-3 prostate, 24.5%. Moreover, the growth in the assay with SK-MEL-5 melanoma is 15%; in the assay with UACC-62 melanoma, 15.9%; in the assay on LOX IMVI melanoma it was 35.4%; with SK-MEL-28 melanoma it was 51.3%; with SK-MEL-2 melanoma it was 9.85% (active); in the assay with EKVX NSCLC, 38.1%. Moreover, the growth with SN12C renal was 42.6%; with UO-31 renal, 40.7%; with TK-10 renal, 54.3%; in the assay on ACHN renal it was 40.5%; in the assay on CAKI-1 renal, 29.1%; in the assay with A498 renal it was -1.71% (active). Moreover, the figures for the growth with CCRF-CEM leukemia and with MOLT-4 leukemia were 2.97% (active) and 10.7%, respectively.
On to `Cc1cc(C)cc(NC2=C(Cl)C(=O)c3nc(C)ccc3C2=O)c1`, for which the growth with HCT-15 colon is 9.74% (active); in the assay on HT29 colon it was 107%; with SNB-75 CNS, 96.4%; in the assay on SNB-19 CNS it was 75.9%; in the assay on U251 CNS it was 89.8%; with PC-3 prostate it was 59.4%. Moreover, the growth in the assay on SK-MEL-5 melanoma is 69%; in the assay on UACC-62 melanoma, 92.7%; in the assay on LOX IMVI melanoma, -3.79% (active); in the assay with SK-MEL-28 melanoma, 81.8%; in the assay with SK-MEL-2 melanoma it was 85.5%; with EKVX NSCLC, 55.1%. In addition, the growth in the assay with SN12C renal is 8.28% (active); in the assay on UO-31 renal, 0.909% (active); in the assay on TK-10 renal it was 128%; in the assay on ACHN renal it was 2.41% (active); with CAKI-1 renal, 89.6%; in the assay with A498 renal it was 88.3%. Besides, the growth was 7.91% (active) with CCRF-CEM leukemia and 24.6% in the assay with MOLT-4 leukemia.
In the case of `COC(=O)[C@@H](Cc1c[nH]c2ccccc12)NC(=O)CCCCOc1cc(O)c2c(=O)cc(-c3ccccc3)oc2c1`, the growth is 80.8% with HCT-15 colon; 107% in the assay with HT29 colon; 72.3% with SNB-75 CNS; 89.4% in the assay on SNB-19 CNS; 92.2% in the assay on U251 CNS; 73.6% in the assay on PC-3 prostate. The growth with SK-MEL-5 melanoma was -97.8% (active); in the assay with UACC-62 melanoma, 66.3%; in the assay on LOX IMVI melanoma it was 54.7%; in the assay on SK-MEL-28 melanoma it was 101%; with SK-MEL-2 melanoma it was 90.5%; in the assay on EKVX NSCLC it was 86.8%. Besides, the growth was 95.2% with SN12C renal; 68.8% in the assay with UO-31 renal; 132% in the assay on TK-10 renal; 91.8% in the assay with ACHN renal; 71.9% in the assay on CAKI-1 renal; 70% in the assay with A498 renal. Also, the growth in the assay with CCRF-CEM leukemia is 83.1%; with MOLT-4 leukemia, 65.1%.
In the case of `O=c1c2ccccc2cc2n1CCN=C2c1ccccc1`, the growth with HCT-15 colon was 96.6%; with HT29 colon it was 104%; in the assay on SNB-75 CNS, 94.9%; in the assay on SNB-19 CNS it was 94.8%; in the assay on U251 CNS, 97%; with PC-3 prostate, 96.5%. The growth in the assay on SK-MEL-5 melanoma was 99.5%; in the assay on UACC-62 melanoma, 96%; in the assay on LOX IMVI melanoma it was 101%; in the assay on SK-MEL-28 melanoma, 112%; in the assay with SK-MEL-2 melanoma, 99.8%; in the assay on EKVX NSCLC, 101%. The growth in the assay with SN12C renal is 109%; in the assay on UO-31 renal, 78.6%; with TK-10 renal, 101%; with ACHN renal it was 96.9%; in the assay with CAKI-1 renal, 82.4%; in the assay on A498 renal, 89.4%. Further, the growth is 100% with CCRF-CEM leukemia and 102% with MOLT-4 leukemia.
In the case of `Cc1ccc(C)c(NC2=C(Cl)C(=O)c3nc(C)ccc3C2=O)c1`, the growth in the assay on HCT-15 colon was -60.9% (active); in the assay with HT29 colon it was 86.4%; in the assay with SNB-75 CNS, 63.2%; in the assay with SNB-19 CNS it was 17.1%; with U251 CNS it was 1.85% (active); in the assay on PC-3 prostate it was 9.58% (active). Moreover, the growth in the assay with SK-MEL-5 melanoma is -96.8% (active); in the assay with UACC-62 melanoma, -35.2% (active); with LOX IMVI melanoma, -69.5% (active); in the assay with SK-MEL-28 melanoma, -11.6% (active); in the assay on SK-MEL-2 melanoma it was -36.2% (active); with EKVX NSCLC, 1.21% (active). In addition, the growth is -81.7% (active) in the assay on SN12C renal; -81.4% (active) in the assay with UO-31 renal; 147% in the assay on TK-10 renal; -96.3% (active) in the assay on ACHN renal; 57% with CAKI-1 renal; 83.8% with A498 renal. The growth with CCRF-CEM leukemia was 0.186% (active); in the assay with MOLT-4 leukemia, -11% (active).
As to `CC1CC(=O)C2=C(C1)Nc1ccc(Br)cc1CC2c1c[nH]c2ccc(Br)cc12` (stereo not given), the growth in the assay with HCT-15 colon was 27.1%; in the assay with HT29 colon, 11.1%; with SNB-75 CNS, -7.47% (active); in the assay on SNB-19 CNS, 54.7%; in the assay on U251 CNS it was 53.1%; with PC-3 prostate, 31.3%. The growth in the assay on SK-MEL-5 melanoma was 66.1%; with UACC-62 melanoma it was 42.1%; in the assay on LOX IMVI melanoma, 34.9%; in the assay on SK-MEL-28 melanoma, 57.2%; in the assay with SK-MEL-2 melanoma, 37.3%; in the assay with EKVX NSCLC, 41.2%. In addition, the growth was 53.6% in the assay on SN12C renal; 50.9% with UO-31 renal; 79.4% in the assay on TK-10 renal; 48.6% in the assay on ACHN renal; 38.1% in the assay with CAKI-1 renal; 19.7% in the assay on A498 renal. In addition, the figures for the growth in the assay with CCRF-CEM leukemia and in the assay with MOLT-4 leukemia were 29.7% and 35.8%, respectively.
